Experimental findings from PubChem BioAssay (NCI) are described below.

Where “and” joins values, the source holds several entries; their conditions need not be identical. Identical values can stand only once. Compounds without any hit were thinned out: in the full panel of roughly 83,000, 20% have a hit.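 Values shown are percent growth following 48 h exposure of cells in 96-well plates to a single concentration of compound; below 10 was considered active.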 A number with no mark means an inactive call. Calls of active or inactive are those of the source.

For the test, the system named is HL-60(TB) leukemia. In words: NCI-60 one-dose screen, 48 h (100 = growth as untreated, 0 = no growth, -100 = all killed). To be noted: 10 µM unless noted.
Take `O=c1nc2c(-c3nc4ccccc4s3)n[nH]n2c2sc3c(c12)CCCC3`: the growth is 99.4%. On to `COc1cccc(-c2nnc(COc3ccc(-c4nc5ccc(C)cc5[nH]4)cc3OC)o2)c1`, for which the growth was -56.2% (active). The result for `COc1ccc(-c2n[nH]nc2-c2csc3ccccc23)cc1OC` reads 10.1%.

Consider `COc1ccc(C2NCCc3c2[nH]c2ccccc32)cc1CN1CCN(c2ccc(F)cc2)CC1` (stereo not given), for which the growth was 24.7%. `Nc1ccc(S(=O)(=O)Nc2ncccn2)cc1`: the growth is 105%. Take `COc1cc(OC)cc(-c2cncn2-c2ccc(-c3nc4cc(OC)cc(OC)c4s3)cc2)c1`: the growth is 41%. Consider `COc1ccc(-c2[nH]ncc2Nc2cc(OC)c(OC)c(OC)c2)cc1`, for which the growth was 31.6%. For the molecule `CN1C(=O)/C(=C/c2nc(-c3cccc(F)c3)n3ccccc23)c2ccccc21`, the growth was 92.6%. Take `CCN(CC)CCOc1ccc(/C=N/Nc2nc3c([nH]2)c(=O)n(C)c(=O)n3C)cc1`: the growth is 97.3% and 115%. `Cc1cc(C(C)(C)C)ccc1S`: the growth was 111%. The result for `COc1ccc(/C=C/C(=O)/C=C(/C=C/c2ccc(OC)c(OC)c2)OB(F)F)cc1OC` reads 19.7%. Take `NC(=O)c1n[nH]n2c1nc(=O)c1c3c(sc12)CCCC3`: the growth was 99.9%. Turning to `COc1cc(/C=C/C(=O)c2c(C)nc3ccccc3c2C)ccc1OCCCN1CCN(C(=O)c2ccco2)CC1`, the growth was 74.7%.

Take `O=C(O)C1C2C=CC(C2)C1C(=O)O` (stereo not given): the growth was 25.8% and 104%.

Turning to `COC(=O)c1cc(C(=O)OC)cc([N+](=O)[O-])c1`, the growth is 85.8%.

Take `O=C(O)CCCCCCCCCCCCCCC(=O)O`: the growth is 102%.

Consider `OCCN1CCN(CCO)CC1`, for which the growth was 108% and 102% and 96.2%. With `O=C1NC(=C(Cl)Cl)/C(=N/S(=O)(=O)N2CCC(C3(C(F)(F)F)N=N3)CC2)N1`, the growth was 77%. Then `Cc1nc2cc(Nc3nc(N4CCOCC4)nc(N4CCN(C)CC4)n3)ccc2n1Cc1ccccc1`, with 103%; and `O=C1c2c(c3c4ccccc4[nH]c3c3ccc4ccccc4c23)C(=O)N1CCN1CCCCC1`, with 9.19% (active); and `COc1ccc(-c2nn(Cc3ccccc3)c3c2-c2oncc2CC3)cc1OC`, with 87.7%.

As to `O=C(CCl)Nc1ccc2c(c1)C(=O)c1ccccc1C2=O`, the growth is 12.7%.

As to `CCc1ccccc1-n1c(-c2ccc(Cl)cc2)cc(-c2ccc(Cl)cc2)c(C#N)c1=O`, the growth was 82.7%.

Turning to `CN(C)c1ccc(C(Cc2ccc3ccccc3n2)Cc2ccc3ccccc3n2)cc1`, the growth was 16% and 73.5%. As to `N#Cc1c(N)nc2c(nnn2-c2cccc(C(F)(F)F)c2)c1N`, the growth is 95.2%. Take `CCCCOC1NC(=O)NC(=O)C1(F)C(=O)OCC` (stereo not given): the growth is 63.5%. The result for `CN1CCN(CCOc2cc(OC3CCOCC3)c3c(Nc4c(Cl)ccc5c4OCO5)ncnc3c2)CC1` reads 101%; that for `O=c1c2cc(F)ccc2sc2c(NCCN3CCCCC3)nc3ccccc3c12`, 57%. For `C=CCn1c(SCC(=O)Nc2ccc(C(=O)/C=C/c3cc(OC)c(OC)c(OC)c3)cc2)nnc1-c1cc(-c2ccc(S(C)(=O)=O)cc2)nc2ccccc12`, the growth was 69.8%. The result for `COc1ccc(-c2nsc3c2NC(=O)CC3c2cccc(Cl)c2)cc1` (stereo not given) reads -19.2% (active); that for `O=C(O)CCCN1C(=O)/C(=C/C(Cl)=C/c2ccccc2)SC1=S`, 7.56% (active); that for `O=[N+]([O-])c1ccc2[nH]cc(-c3c4ccccc4cc4[nH]c5ccc([N+](=O)[O-])cc5c34)c2c1`, 11.7%.

As for `O=C(Nc1cccc(-n2cc(-c3ccncc3)c(-c3ccc(Cl)c(O)c3)n2)c1)Nc1cccc(C(F)(F)F)c1`, the growth is 12.5%.

As to `CC(C)c1cc(N=O)cc(C(C)C)c1O`, the growth was 93%.

As to `COc1ccc(S(=O)(=O)c2ccc(F)cc2)cc1`, the growth was 105%. Then `COc1cc(OC)cc(-c2ccc(-c3ccc(C(=N)N)cn3)o2)c1`, with -65.7% (active); and `Cc1cc(=O)oc2c1ccc1oc(C#N)c(C)c12`, with 107%; and `CCOC(=O)/C=C1/SC(=Nc2ccc(C#N)cc2)N(Cc2ccco2)C1=O`, with -26.6% (active). For `CC(=O)c1ccc(N2C(=O)c3ccc(Oc4ccccc4)cc3C2=O)cc1`, the growth was 105%.

Regarding `COc1cc(/C=C/C(=O)c2ccc(Nc3ncnc4cc(OC)c(OC)cc34)cc2)cc(OC)c1`, the growth was 94.2%.
